Assay results reported in PubChem BioAssay (Tox21).
Results filed as inconclusive are left out. Active and inactive are the calls of the source. Unless noted, calls come from the whole dose curve.

Assays:
[1] = Nuclear factor erythroid 2-related factor 2/antioxidant responsive element (Nrf2/ARE) small molecule agonists: qHTS cell viability counter screen in human keratinocytes (AID 1919968; active = well fitted curve in the direction sought with a large enough effect in the repeat runs; an effect the other way counts as inactive or inconclusive; note: nearly all actives have a fitted effect of over 55% in size)
Procedure, shortened: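 KeratinoSens HaCaT cells, 1,500/well, preincubated 5 h, then exposed to compounds in DMSO for 23 h at 37 C/5% CO2. Viability read as CellTiter-Fluor fluorescence after 1 h, in the same wells as the ARE-luciferase read.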

[2] = Nuclear factor erythroid 2-related factor 2/antioxidant responsive element (Nrf2/ARE) small molecule agonists: luciferase reporter gene qHTS assay in human keratinocytes (AID 1919969); note: nearly all actives have a fitted effect of over 35% in size
[3] = molecular target: Gonadotropin-releasing hormone receptor (Homo sapiens) (UniProt P30968); assay: Human gonadotropin-releasing hormone receptor (GnRHR) small molecule agonists, calcium flux assay in GnRHR-HEK293 cells (AID 1920063); note: nearly all actives have a fitted effect of over 35% in size
Procedure, shortened: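 HEK293 cells stably expressing human GnRHR were dye-loaded for 1 h at 37 C. Compound was added in agonist mode and fluorescence (Ex/Em 480/540) recorded kinetically for 3 min. Fifteen concentrations, triplicates.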

[4] = molecular target: KiSS-1 receptor (Homo sapiens) (UniProt Q969F8); assay: Human kisspeptin (KISS1R) small molecule agonists, calcium flux assay in KISS1R-HEK293 cells (AID 1920064; active = well fitted curve in the direction sought with a large enough effect in the repeat runs; an effect the other way counts as inactive or inconclusive)
Procedure, shortened: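 HEK293 cells stably expressing human KISS1R were loaded with calcium dye for 1 h at 37 C, then given compound; fluorescence (Ex/Em 480/540) was read kinetically for 3 min. Fifteen concentrations, triplicate.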

[5] = G protein-coupled receptor (GPCR) small molecule agonists, calcium flux assay: HEK293 wild type cell line counter screen (AID 1920065)
Procedure, shortened: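 Wild-type HEK293 cells plated 18 h, loaded with calcium dye 1 h at 37 C, then compounds added in agonist mode (ATP as positive control). Kinetic fluorescence Ex/Em 480/540 recorded 3 min at 1 sec intervals; 15 concentrations, triplicate.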

[6] = p53 small molecule agonists, cell-based qHTS assay with human liver microsomes (AID 1963577);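 note: p53 response element beta-lactamase reporter cells with liver microsomes plus NADPH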
Procedure, shortened: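 Reporter activation was measured by LiveBLAzer fluorescence intensity in p53RE-bla cells, which had been exposed to compounds for 16 h at 37 C alongside 0.5 mg/mL human liver microsomes and 0.5 mg/mL NADPH (final concentrations).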

[7] = p53 small molecule agonists, cell-based qHTS assay with rat liver microsomes (AID 1963578)
Procedure, shortened: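 Compound in DMSO added to p53RE-bla cells 5 h post-plating; rat microsomes/NADPH 0.5 mg/mL final; 16 h, 37 C; LiveBLAzer 2 h RT.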

[8] = p53 small molecule agonists, cell-based qHTS assay with human liver microsomes: qHTS cell viability counter screen (AID 1963579); note: nearly all actives have a fitted effect of over 45% in size
Procedure, shortened: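 HLM-supplemented (0.5 mg/mL final) and NADPH-supplemented (0.5 mg/mL final) p53RE-bla cultures, 4,000 cells per well, were dosed with compounds in DMSO for 16 h at 37 C; luminescent ATP detection (CellTiter-Glo, 30 min, room temperature) quantified surviving cells.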

[9] = p53 small molecule agonists, cell-based qHTS assay with rat liver microsomes: qHTS cell viability counter screen (AID 1963580); note: nearly all actives have a fitted effect of over 45% in size
Procedure, shortened: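 Intracellular ATP, by CellTiter-Glo luminescence, defines viability. HCT-116 p53RE-bla cells, 4,000 per well, were compound-treated in the presence of rat liver microsomes and NADPH for 16 h at 37 C.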

[10] = p53 small molecule agonists, cell-based qHTS assay: qHTS cell viability counter screen (AID 1963581); note: nearly all actives have a fitted effect of over 45% in size
Procedure, shortened: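 p53RE-bla HCT-116 cells, compounds added 5 h after plating and incubated 16 h at 37 C. Cytotoxicity measured in the same wells as intracellular ATP by CellTiter-Glo luminescence after 30 min at room temperature.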

[11] = p53 small molecule agonists, cell-based qHTS assay (AID 1963582; active = well fitted activation curve with a large enough effect in the signal ratio in the repeat runs, not every such curve was filed as active; the % refers to the signal ratio)
Procedure, shortened: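 p53RE-bla reporter cells, compounds added in DMSO after 5 h plating, incubated 16 h at 37 C. Beta-lactamase read via 2 h room-temperature LiveBLAzer B/G FRET substrate, fluorescence intensity.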

[12] = molecular target: 5-hydroxytryptamine receptor 2A (Homo sapiens) (UniProt P28223); assay: 5-hydroxytryptamine receptor 2A (HTR2A) small molecule antagonists, cell-based qHTS assay (AID 1963586); note: nearly all actives have a fitted effect of over 45% in size
Procedure, shortened: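 Antagonist-mode intracellular calcium assay: DOI (4 nM) added after 5 min compound pre-incubation at room temperature to dye-loaded HTR2A-CHO cells. Fluorescence followed for 3 min, sampled every second.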

[13] = molecular target: 5-hydroxytryptamine receptor 2A (Homo sapiens) (UniProt P28223); assay: 5-hydroxytryptamine receptor 2A (HTR2A) small molecule agonists, cell-based qHTS assay (AID 1963587); note: nearly all actives have a fitted effect of over 30% in size
Procedure, shortened: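 Kinetic calcium-flux fluorescence (2 min, 1 sec intervals) after compound addition in agonist mode. HTR2A-CHO cells were cultured 18 h, then dye-loaded 1 h at 37 C.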

[14] = molecular target: Muscarinic acetylcholine receptor M1 (Homo sapiens) (UniProt P11229); assay: Cholinergic receptor muscarinic 1 (CHRM1) small molecule antagonists, cell-based qHTS assay (AID 1963588); note: nearly all actives have a fitted effect of over 40% in size
Procedure, shortened: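 CHRM1-CHO calcium-flux assay, antagonist mode. Cells were seeded 18 h, dye-loaded 1 h at 37 C and given compound for 5 min at RT, then acetylcholine was added at 50nM. FDSS fluorescence was read 3 min; 15 concentrations, three runs.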

[15] = molecular target: Muscarinic acetylcholine receptor M1 (Homo sapiens) (UniProt P11229); assay: Cholinergic receptor muscarinic 1 (CHRM1) small molecule agonists, cell-based qHTS assay (AID 1963589); note: nearly all actives have a fitted effect of over 35% in size
Procedure, shortened: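 CHO cells stably expressing human CHRM1 were loaded with calcium dye for 1 h at 37 C, then compound was added in agonist mode. Intracellular calcium fluorescence was followed kinetically at 1 s intervals. Fifteen concentrations were tested in three independent runs.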

[16] = cAMP Responsive Elements (CRE) small molecule agonists, cell-based qHTS assay (AID 1963590)
Procedure, shortened: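 CRE-bla HEK 293T cells, 2,000/well in DMEM with 10% dialyzed FBS and 25 mM HEPES, pre-incubated 18 h at 37 C, then exposed to compound 3 h at 37 C. Beta-lactamase reporter read with LiveBLAzer B/G FRET substrate after 2 h at room temperature.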

[17] = cAMP Responsive Elements (CRE) small molecule antagonists, cell-based qHTS assay (AID 1963591; active = well fitted inhibition curve with a large enough effect in the signal ratio in the repeat runs, not every such curve was filed as active; the % refers to the signal ratio)
Procedure, shortened: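 CRE-bla HEK293T cells plated 18 h, then given compound plus NKH477 at 0.25 uM final for 3 h at 37C. Beta-lactamase reporter read with LiveBLAzer B/G FRET substrate after 2 h at room temperature.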

[18] = molecular target: Beta-2 adrenergic receptor (Homo sapiens) (UniProt P07550); assay: Adrenergic beta2 receptor (ADRB2) small molecule antagonists, cell-based qHTS assay (AID 1963592); note: series mostly up to about 92 µM; nearly all actives have a fitted effect of over 50% in size
Procedure, shortened: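 Cells (CHO, stable ADRB2 overexpression) incubated 18-20hr at 37C; compounds added from DMSO; agonist mix (1nM isoproterenol, 100uM IBMX, 25uM Ro-20-1724) added; 0.5hr RT; d2-cAMP and anti-cAMP-cryptate added; 1hr RT; 665/615 nm read.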

[19] = molecular target: Beta-2 adrenergic receptor (Homo sapiens) (UniProt P07550); assay: Adrenergic beta2 receptor (ADRB2) small molecule agonists, cell-based qHTS assay (AID 1963593);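 note: CHO cells stably overexpressing human ADRB2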
Procedure, shortened: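 CHO cells stably over-expressing ADRB2 were plated overnight at 37C, then dosed with compounds plus a stimulation mix containing 100uM IBMX and 25uM Ro-20-1724 for 0.5hr at room temperature. cAMP was measured by HTRF competition, 1hr.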

[20] = molecular target: D(2) dopamine receptor (Homo sapiens) (UniProt P14416); assay: Dopamine D2 receptor (DRD2) small molecule agonists, cell-based qHTS assay (AID 1963594); note: nearly all actives have a fitted effect of over 35% in size
Procedure, shortened: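 cAMP accumulation in DRD2-HEK293 cells measured by HTRF after 1 h detection; compounds added 10 min before NKH477 (200nM […]) forskolin-analogue stimulation, 30 min at room temperature, with Ro20-1724 present at 0.1 mM final.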

Measured: Potency

Sequence of Beta-2 adrenergic receptor (Homo sapiens) (P07550 whole entry, looked up): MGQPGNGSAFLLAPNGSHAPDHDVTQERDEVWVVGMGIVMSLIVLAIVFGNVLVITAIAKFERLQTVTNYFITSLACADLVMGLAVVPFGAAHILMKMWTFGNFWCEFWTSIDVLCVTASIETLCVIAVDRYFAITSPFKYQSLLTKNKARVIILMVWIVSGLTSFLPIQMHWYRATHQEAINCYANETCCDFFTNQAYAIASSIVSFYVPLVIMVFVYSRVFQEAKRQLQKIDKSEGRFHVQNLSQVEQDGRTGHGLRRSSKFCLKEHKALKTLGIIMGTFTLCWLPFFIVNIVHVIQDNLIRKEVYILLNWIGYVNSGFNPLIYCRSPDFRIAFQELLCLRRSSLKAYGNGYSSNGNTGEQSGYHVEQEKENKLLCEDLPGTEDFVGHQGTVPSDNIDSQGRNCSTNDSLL
Sequence of KiSS-1 receptor (Homo sapiens) (Q969F8 whole entry, looked up): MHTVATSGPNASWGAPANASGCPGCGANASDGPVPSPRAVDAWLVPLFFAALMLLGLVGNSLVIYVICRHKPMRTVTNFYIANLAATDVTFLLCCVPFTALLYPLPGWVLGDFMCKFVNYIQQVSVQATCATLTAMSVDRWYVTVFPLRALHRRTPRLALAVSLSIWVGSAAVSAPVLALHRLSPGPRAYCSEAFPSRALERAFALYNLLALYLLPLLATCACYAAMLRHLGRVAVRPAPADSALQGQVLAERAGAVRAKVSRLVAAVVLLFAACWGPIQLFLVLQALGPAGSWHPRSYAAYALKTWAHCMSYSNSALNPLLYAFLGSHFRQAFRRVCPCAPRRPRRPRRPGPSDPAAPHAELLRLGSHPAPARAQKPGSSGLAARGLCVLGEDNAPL
Sequence of Muscarinic acetylcholine receptor M1 (Homo sapiens) (P11229 whole entry, looked up): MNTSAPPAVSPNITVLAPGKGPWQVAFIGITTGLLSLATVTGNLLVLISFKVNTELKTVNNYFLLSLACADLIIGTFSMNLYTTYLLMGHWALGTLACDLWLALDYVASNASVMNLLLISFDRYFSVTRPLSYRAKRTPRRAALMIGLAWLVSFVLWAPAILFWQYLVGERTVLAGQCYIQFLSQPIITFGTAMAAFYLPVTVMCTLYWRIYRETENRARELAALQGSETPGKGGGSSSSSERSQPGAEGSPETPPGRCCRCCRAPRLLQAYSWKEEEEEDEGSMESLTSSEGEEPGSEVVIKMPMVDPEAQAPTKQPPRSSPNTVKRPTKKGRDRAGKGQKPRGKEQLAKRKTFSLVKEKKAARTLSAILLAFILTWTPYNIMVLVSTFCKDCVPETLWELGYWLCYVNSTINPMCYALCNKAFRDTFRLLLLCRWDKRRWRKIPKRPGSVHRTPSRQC
Sequence of D(2) dopamine receptor (Homo sapiens) (P14416 whole entry, looked up): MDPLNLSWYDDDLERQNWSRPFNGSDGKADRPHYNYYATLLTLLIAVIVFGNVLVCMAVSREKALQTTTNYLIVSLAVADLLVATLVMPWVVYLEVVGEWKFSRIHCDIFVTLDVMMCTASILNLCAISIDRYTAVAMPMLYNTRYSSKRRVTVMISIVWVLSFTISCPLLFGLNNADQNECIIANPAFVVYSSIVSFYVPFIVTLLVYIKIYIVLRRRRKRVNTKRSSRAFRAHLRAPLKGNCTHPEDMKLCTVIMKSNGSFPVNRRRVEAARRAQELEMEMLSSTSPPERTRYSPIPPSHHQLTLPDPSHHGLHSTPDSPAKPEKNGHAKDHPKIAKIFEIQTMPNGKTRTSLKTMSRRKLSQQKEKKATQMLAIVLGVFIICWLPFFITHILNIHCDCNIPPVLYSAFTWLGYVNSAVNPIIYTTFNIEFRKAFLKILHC
Sequence of 5-hydroxytryptamine receptor 2A (Homo sapiens) (P28223 whole entry, looked up): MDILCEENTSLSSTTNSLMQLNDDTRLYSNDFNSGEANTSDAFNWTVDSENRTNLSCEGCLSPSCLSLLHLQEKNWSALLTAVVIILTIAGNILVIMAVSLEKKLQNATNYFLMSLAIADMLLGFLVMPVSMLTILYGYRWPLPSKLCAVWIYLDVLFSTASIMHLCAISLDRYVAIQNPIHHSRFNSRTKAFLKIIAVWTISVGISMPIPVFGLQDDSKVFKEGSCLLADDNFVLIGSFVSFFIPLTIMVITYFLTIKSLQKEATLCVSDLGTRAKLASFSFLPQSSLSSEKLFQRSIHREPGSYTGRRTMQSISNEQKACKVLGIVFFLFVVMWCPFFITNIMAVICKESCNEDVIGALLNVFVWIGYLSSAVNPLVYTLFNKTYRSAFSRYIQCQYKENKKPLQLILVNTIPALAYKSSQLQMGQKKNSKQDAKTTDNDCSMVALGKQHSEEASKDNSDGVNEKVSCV
Sequence of Gonadotropin-releasing hormone receptor (Homo sapiens) (P30968 whole entry, looked up): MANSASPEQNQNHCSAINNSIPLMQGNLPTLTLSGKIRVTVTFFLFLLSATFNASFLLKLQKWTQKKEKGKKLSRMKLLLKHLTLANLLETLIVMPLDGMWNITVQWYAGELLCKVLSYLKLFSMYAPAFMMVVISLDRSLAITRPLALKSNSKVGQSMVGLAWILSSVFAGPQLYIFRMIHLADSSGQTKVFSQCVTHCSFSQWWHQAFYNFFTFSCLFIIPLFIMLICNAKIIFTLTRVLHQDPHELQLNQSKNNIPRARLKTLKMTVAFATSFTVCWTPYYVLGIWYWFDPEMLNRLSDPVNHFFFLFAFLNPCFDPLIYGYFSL

C=C1[C@H]2CC[C@@H]3[C@H]2C(C)(C)CCC[C@]13C
inactive: all assays above

O=C(O)CNC(=O)c1ccccc1I
inactive: all assays above

CCCCCCCCCCCCCCCC(=O)NCCO
inactive: all assays above

CS(=O)(=O)O
inactive: all assays above

CC1=C(O)C(=O)C(C)O1 (centres undefined)
inactive: all assays above

Cc1cc(C)c(C)c(O)c1
inactive: all assays above

CCC(C)SSC(C)CC (centres undefined)
not listed: [20]
inactive: all other assays above
